High-throughput results (PubChem BioAssay)
Only some compounds are listed: those with a hit (about 7.3% of all), similar ones and a draw of the others.
Rab9 prom act: Rab9 promoter activation; Huh7 Rab9 promoter-luciferase reporter, luminescence, 24 h; Potency, µM (highest dose often 9.22 µM), inactives show at the top dose activation, negative = inhibition, hits mostly activators; hit rate 2.8% among 320,000; note: % of control where 0% means no effect; nearly all actives have a fitted effect of over 60% in size
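Quantitative HTS format; Huh7 Rab9-luciferase reporter cells (1500/well) receive compound 2 h post-plating, incubate 24 h at 37 °C, then get luciferase reagent for 10 min before luminescence reading.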
FLuc modulator: counter-screen for miR-21 project: firefly luciferase inhibitors or activators; P08659; purified FLuc, Km substrates, luminescence inhibition; Potency, µM (titrated, usually from 57.5 µM), for the others: at the top dose activity change, negative = inhibition, most hits filed as inhibitors; hit rate 6.9% among 360,000;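 note: plate controls were vehicle for no effect and reference inhibitor for full effect; nearly all actives have a fitted effect of over 55% in size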
Target sequence (P08659 whole entry, looked up): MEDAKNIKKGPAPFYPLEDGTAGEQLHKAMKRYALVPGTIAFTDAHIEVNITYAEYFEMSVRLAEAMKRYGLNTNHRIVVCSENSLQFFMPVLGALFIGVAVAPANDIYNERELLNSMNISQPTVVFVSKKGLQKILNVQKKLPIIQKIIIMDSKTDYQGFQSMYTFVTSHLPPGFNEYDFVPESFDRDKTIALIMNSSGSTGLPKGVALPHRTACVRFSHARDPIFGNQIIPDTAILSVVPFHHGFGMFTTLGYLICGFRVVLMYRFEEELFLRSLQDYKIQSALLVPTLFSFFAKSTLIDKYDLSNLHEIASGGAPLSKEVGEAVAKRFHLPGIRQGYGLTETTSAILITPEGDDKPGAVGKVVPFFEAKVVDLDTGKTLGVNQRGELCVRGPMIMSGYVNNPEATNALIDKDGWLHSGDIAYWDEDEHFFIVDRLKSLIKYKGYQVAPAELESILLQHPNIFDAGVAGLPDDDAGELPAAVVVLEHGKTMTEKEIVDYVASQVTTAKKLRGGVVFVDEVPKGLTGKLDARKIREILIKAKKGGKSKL
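Purified P. pyralis luciferase, 10 nM final, with Km-level 10 uM D-luciferin and 10 uM ATP in 50 mM Tris acetate pH 7.5, 10 mM Mg acetate, 0.01% Tween-20, 0.05% BSA; 6-point qHTS titration about 60 µM downward; luminescence read.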
Luc counter: counter-screen: inhibitors of Kinase-Glo firefly luciferase | Potency, µM (doses to about 38.3 µM), inactives show at the highest dose activity change, negative = inhibition, hits mostly inhibitors | hit rate 0.28% among 200,000 | Kinase-Glo luciferase, ATP luminescence, 8 min; note: % is set by controls: 0 for no effect and ±100 for the full control effect; nearly all actives have a fitted effect of over 60% in size
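Compound is pinned into ATP-containing buffer (10 uM ATP, imidazole pH 7.2, 7 mM MgCl2). Kinase-Glo luciferase reagent is then added. Light output is recorded following an 8-min room-temperature incubation.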
SMN2 splice up: SMN2 splice variant enhancement; HEK293 SMN2-luciferase splicing reporter, luminescence, 30-36 h; Potency, µM (series often up to 46.1 µM), for the others: top-dose activity change, positive = activation, hits mostly activators; hit rate 2.8% among 210,000; note: % of control where 0% means no effect; nearly all actives have a fitted effect of over 55% in size
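qHTS luciferase splicing reporter: luminescence rises when SMN2 exon 7 is included in transfected HEK293 cells. Compound exposure lasted 30-36 h at 37C, with 4.5 mM final sodium butyrate as control, followed by a ONE-Glo read.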
ELG1 genotoxic: genotoxicity induction in ELG1-luciferase HEK293T cells. hit rate 1.3% among 330,000. Potency, µM (series often up to 46 µM), without a hit: at the top dose activity change, positive = activation, actives largely listed as activators. HEK293T ELG1-luciferase reporter, luminescence, 16 h; note: % of control where 0% means no effect; nearly all actives have a fitted effect of over 60% in size
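16 hr compound incubation (37 °C, 5% CO2) of HEK293T cells carrying luciferase-tagged ELG1; luciferase then measured by ONE-Glo luminescence after 30 min at RT.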
NPC1 promoter act: activators of NPC1 promoter; Huh7 NPC1 promoter luciferase reporter, 24 h; Potency, µM (top dose mostly 9.22 µM), for inactives: top-dose activation, actives largely listed as activators; hit rate 2.4% among 320,000; AID 485313; note: % of control where 0% means no effect; nearly all actives have a fitted effect of over 60% in size
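NPC1 promoter–luciferase Huh7 cells; 24 h compound; luminescence.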
* = called active by the depositor; [ ] = remark or other dose. Calls come from the whole dose curve; as a rule, active = well fitted curve in the direction sought with a large enough effect; inconclusive = small, poorly fitted or top-dose-only effect, or another doubt; inactive = no such curve, though single readings can be large; an effect the other way counts as inactive or inconclusive. Potency is the fitted concentration of half-maximal effect.

How did O=C(Nc1ccc(Cl)cc1F)c1cccc2ccccc12 do in these assays?
Rab9 prom act: inconclusive; FLuc modulator: inconclusive; ELG1 genotoxic: 17.8%; NPC1 promoter act: 20.0%

What do the screens show for `O=C(Nc1nccs1)c1ccc(-c2ccc(F)c(Cl)c2)o1`?
Rab9 prom act: inconclusive; FLuc modulator: 6.01µM*; ELG1 genotoxic: -1.3%; NPC1 promoter act: inconclusive

What do the screens show for `CN(C)/C=C(\C#N)C(=O)Nc1ccc(F)c(Cl)c1`?
Rab9 prom act: 3.16µM*; FLuc modulator: inconclusive; ELG1 genotoxic: inconclusive; NPC1 promoter act: 3.55µM*

How did Cc1ccnc(NC(=S)NC(=O)c2ccco2)c1 do in these assays?
Rab9 prom act: 2µM*; FLuc modulator: 12µM*; Luc counter: -16.6%; SMN2 splice up: 87.8%; ELG1 genotoxic: inconclusive; NPC1 promoter act: 2µM*

How did Cc1ccc2nc(SC(C)C(=O)N3CCCC3)[nH]c2c1 (stereo unspecified) do in these assays?
Rab9 prom act: inconclusive; FLuc modulator: inconclusive; Luc counter: -0.3%; SMN2 splice up: 11.2µM*; ELG1 genotoxic: inconclusive; NPC1 promoter act: 15.0%

How did O=[N+]([O-])c1ccc(CSc2nnc(SCc3ccccc3)s2)cc1 do in these assays?
Rab9 prom act: 2.4%; FLuc modulator: 0.6%; Luc counter: 0.3%; SMN2 splice up: -6.2%; ELG1 genotoxic: 1.4%; NPC1 promoter act: -2.0%

Results for CCOC(=O)c1nn(-c2ccc(C)cc2)cc1C(=O)c1ccccc1 ?
Rab9 prom act: 2.82µM*; FLuc modulator: 1.9µM*; Luc counter: -19.6%; SMN2 splice up: 11.2µM*; ELG1 genotoxic: 2.59µM*; NPC1 promoter act: 3.98µM*

What do the screens show for `COc1cccc(Nc2nc(C)nc3c2oc2ccccc23)c1`?
Rab9 prom act: -1.9%; FLuc modulator: inconclusive; ELG1 genotoxic: -9.9%; NPC1 promoter act: -6.5%

How did CC(=O)Nc1ccc(NC(=O)c2ccco2)cc1 do in these assays?
Rab9 prom act: inconclusive; FLuc modulator: inconclusive; Luc counter: 14.2%; SMN2 splice up: 17.8µM*; ELG1 genotoxic: inconclusive; NPC1 promoter act: 21.8%

What do the screens show for `CC(Sc1nccn1C)C(=O)c1ccc(Br)cc1` (stereo unspecified)?
Rab9 prom act: -0.1%; FLuc modulator: 3.5%; ELG1 genotoxic: 6.8%; NPC1 promoter act: -3.3%

How did CCC(CC)C(=O)c1c[nH]c(C(=O)NCc2ccccc2OC)c1 do in these assays?
Rab9 prom act: -2.3%; FLuc modulator: 4.1%; ELG1 genotoxic: -6.3%; NPC1 promoter act: 0.7%

What do the screens show for `COc1cc(/C=C/c2nc3ccccc3c(=O)[nH]2)cc(OC)c1OC`?
Rab9 prom act: 0.3%[1.84 µM]; FLuc modulator: inconclusive; ELG1 genotoxic: 12.0%; NPC1 promoter act: -4.9%

What do the screens show for `Cc1nc2nc(SCc3c(F)cccc3Cl)nn2c(C)c1Cc1ccccc1`?
FLuc modulator: 5.36µM*

How did CC(/C=C/c1ccccc1)=N\NC(=O)c1ccc2c(c1)OCCO2 do in these assays?
Rab9 prom act: -5.3%; FLuc modulator: inconclusive; Luc counter: -1.1%; SMN2 splice up: -5.7%; ELG1 genotoxic: 2.3%; NPC1 promoter act: -5.8%

How did Cc1ccccc1NC(=O)c1cc2ccccn2n1 do in these assays?
Rab9 prom act: 1.41µM*; FLuc modulator: 3.38µM*; ELG1 genotoxic: inconclusive; NPC1 promoter act: 3.55µM*

How did C/C(=N\NC(=O)c1c(Cl)cnn1C)c1cccc(NC(=O)C(C)C)c1 do in these assays?
Rab9 prom act: -7.1%; FLuc modulator: inconclusive; Luc counter: 2.8%; SMN2 splice up: -10.1%; ELG1 genotoxic: -2.5%; NPC1 promoter act: -3.4%

Results for CS(=O)(=O)N1CCN(S(=O)(=O)c2ccccc2[N+](=O)[O-])CC1 ?
Rab9 prom act: 1.1%; FLuc modulator: 1.7%; Luc counter: 4.1%; ELG1 genotoxic: 0.0%; NPC1 promoter act: -5.2%

Results for Cc1ccc(C(=O)NC(=S)Nc2cc(-c3nc4ccccc4s3)ccc2C)cc1 ?
Rab9 prom act: 28.8%; FLuc modulator: 9.53µM*; Luc counter: -5.8%; SMN2 splice up: 8.4%; ELG1 genotoxic: inconclusive; NPC1 promoter act: -3.0%

What do the screens show for `Cc1ccc(C)c(NC(=O)c2ccc3ccccc3n2)c1`?
Rab9 prom act: 2µM*; FLuc modulator: 0.849µM*; Luc counter: -17.6%; SMN2 splice up: 14.1µM*; ELG1 genotoxic: inconclusive; NPC1 promoter act: 3.98µM*

What do the screens show for `CCOC(=O)C1(P(=O)(c2ccc(Cl)cc2)c2ccc(Cl)cc2)CCC1`?
Rab9 prom act: -7.1%; FLuc modulator: 0.4%; Luc counter: -1.6%; SMN2 splice up: -2.4%; ELG1 genotoxic: -6.9%; NPC1 promoter act: -1.2%

How did CC(C)Oc1ccc(C(=O)Nc2ccc(Cl)c(S(=O)(=O)Nc3ccc(Cl)cc3)c2)cc1 do in these assays?
Rab9 prom act: 0.7%; FLuc modulator: 15.1µM*; Luc counter: -1.6%; SMN2 splice up: -70.0%; ELG1 genotoxic: -9.8%; NPC1 promoter act: -1.5%

How did Cc1ccc(N=CNc2ccc(C)cc2C)c(C)c1 do in these assays?
Rab9 prom act: 13.5%; FLuc modulator: 15.1µM*; ELG1 genotoxic: 3.5%; NPC1 promoter act: -4.0%

Results for CC1=NC(=O)C(N=Nc2cccc(C(=O)O)c2)N1c1ccccc1 (stereo unspecified) ?
Rab9 prom act: 1.26µM*; FLuc modulator: 0.426µM*; Luc counter: -4.2%; SMN2 splice up: 0.501µM*; ELG1 genotoxic: inconclusive; NPC1 promoter act: inconclusive

What do the screens show for `O=[N+]([O-])c1ccc2nc(SCc3cn4ccccc4n3)[nH]c2c1`?
Rab9 prom act: -3.1%; FLuc modulator: -0.6%; Luc counter: 0.0%; SMN2 splice up: 7.2%; ELG1 genotoxic: inconclusive; NPC1 promoter act: 3.3%

What do the screens show for `COc1cc(NC(=O)c2cnc(N)s2)cc(C(=O)Nc2cccc(C(F)(F)F)c2)c1`?
Rab9 prom act: 11.0%; FLuc modulator: 12µM*; ELG1 genotoxic: -2.5%; NPC1 promoter act: 12.6%

What do the screens show for `Cn1c(CN2CCOCC2)nc2cc(NC(=O)c3ccc(F)cc3)ccc21`?
Rab9 prom act: -2.9%; FLuc modulator: 4.5%[2.3 µM]; Luc counter: 2.7%; ELG1 genotoxic: -5.6%; NPC1 promoter act: -3.3%

What do the screens show for `O=C(/C=C/Nc1ccc(F)cc1F)c1ccco1`?
Rab9 prom act: 3.55µM*; FLuc modulator: 0.213µM*; Luc counter: 10µM*; SMN2 splice up: 2.82µM*; ELG1 genotoxic: 0.461µM*; NPC1 promoter act: inconclusive
